Source: PubChem
HCMV antiviral – qHTS Assay for inhibitors of the human cytomegalovirus (HCMV). AID 1259415, 2018. activity change, negative = inhibition, % at 57.5 µM. 410,000 tested, 4.5% active. HFF cells, HCMV-luciferase reporter, 72 h; stronger effect = lower value; in the data active = activity change below about -60%; inconclusive = no clear call, values can overlap the other calls; inactive = above about -39%
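Two-dose cell screen: HFF monolayers treated with compounds and infected with luciferase-expressing HCMV at 1 PFU/cell, 72 h at 37C, then lysed for luciferase measurement.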
FMDV inh – High Throughput Screening for Foot and Mouth Disease Virus Antivirals | FMDV antiviral cell-based qHTS | Potency, µM (titrated, usually from 57.9 µM), inactives show at the highest dose activity change, negative = inhibition, most hits filed as inhibitors | 410,000 tested, 1.2% active | AID 1159524, 2015; calls by dose curve; tested in HEK293T cells; also: read-out not given here; potency is read from the fitted curve at half-maximal effect; nearly all actives have a fitted effect of over 45% in size
HCV inhibitor – qHTS Assay for Inhibitors of Hepatitis C Virus (HCV) | Huh7.5.1 HCVcc-Cre infection, luciferase reporter, 44 h | AID 651820, 2012 | 340,000 tested, 3.4% active | Potency, µM (series often up to 41.8 µM), for inactives: at the highest dose activity change, negative = inhibition, most hits filed as inhibitors; active = well fitted inhibition curve with a large enough effect; inconclusive = small, poorly fitted or top-dose-only effect, or another doubt; inactive = no such curve, though single readings can be large or run the other way; also: potency is read from the fitted curve at half-maximal effect
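Infectious HCVcc-Cre (~0.5 moi) was added to cells just after compound, with cells seeded 4 h earlier at 1,000 per well. Luciferase activity after 44 h culture reported infection; substrate was incubated 15 min at room temperature before reading.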
Marburg entry inh – qHTS for inhibitors of binding or entry into cells for Marburg Virus | Marburg virus pseudotyped entry inhibition, cell reporter | Potency, µM (titrated, usually from 37.8 µM), for inactives: top-dose activity change, negative = inhibition, actives largely listed as inhibitors | 300,000 tested, 1.8% active; calls by dose curve; tested in HEK293 cells; also: potency is read from the fitted curve at half-maximal effect
Lassa entry inh – qHTS for Inhibitors of binding or entry into cells for Lassa Virus | Potency, µM (doses to about 37.9 µM), for inactives: at the top dose activity change, negative = inhibition, actives largely listed as inhibitors | Lassa virus pseudotype entry inhibition, cell reporter | 300,000 tested, 1.2% active; calls by dose curve; tested in HEK293 cells; also: potency is read from the fitted curve at half-maximal effect; nearly all actives have a fitted effect of over 50% in size
* marks the source's active call; other numbers are inactive results; u = inconclusive; x = no result shown; ! = not active in a repeat; [ ] = remark or other dose. Hits are enriched below; roughly 7.9% of the tested compounds scored in any of these assays. % is scaled to controls: 0 for no effect and ±100 for the full control effect.

SMILES	HCMV antiviral	FMDV inh	HCV inhibitor	Marburg entry inh	Lassa entry inh
Cc1nn(-c2ccccc2)c(C)c1/C=N/NC(=O)c1ccccc1O	33.5	-5.9%	29.4%	-1.7%	8.9%
CCN(Cc1ccccc1)S(=O)(=O)c1cc(C(=O)NC(C)C2CC3CCC2C3)ccc1OC (stereo unspecified)	-88.4*	-29.1%	11.2µM*	u	3.16µM*
C[C@H](c1ccccc1)N1C[C@@H](COCc2ccccc2)Oc2cccc(Oc3ccccc3)c2S1(=O)=O	-20.5	x	x	x	x
Cc1cccc(OCC(=O)Nc2ccc3nc(Nc4cccc(Cl)c4)cc(C)c3c2)c1	-63.3*	-2.2%	x	x	-17.7%[46.1 µM]
Cc1c([N+](=O)[O-])c2ccc(O)cc2n1-c1ccccc1	-67.7*	-2.3%	u	x	x
CCOc1ccc(NC(=O)CN(C)C(=O)c2cc(S(=O)(=O)N3CCCCC3)ccc2C)cc1OCC	-36.8	-7.2%	3.6%	22.3%	2.8%
N#CC(C#N)=C1SC(=Nc2ccccc2)C(=Nc2ccccc2)N1c1ccccc1	-22.2	-21.0%	u	u	u
Cc1ccc(-c2nn3c(C)nnc3s2)cc1NCc1c(F)cccc1Cl	-76.1*	x	u	9.2µM*	u
O=S(=O)(c1ccc(Br)cc1F)N1CCCCC1CCO (stereo unspecified)	-5.8	-16.1%	-7.2%	x	x
COC(=O)c1c(NC(=O)CSc2ncnc3ccccc23)sc(C)c1C	-25.5	-20.0%	17.8µM*	3.5%[46.1 µM]	u
O=C(Nc1ccc(Cl)cc1)C1CCCN(S(=O)(=O)c2ccc3[nH]c(=O)ccc3c2)C1 (stereo unspecified)	-23.6	-28.4%	x	x	9.9%[46.1 µM]
COc1ccc(C(CCNCc2ccc(F)cc2)c2ccc(F)cc2)cc1 (stereo unspecified)	u	23.1%	u	14.6µM*	u
Cc1nc2c(OCc3ccc(F)cc3)cccn2c1N(C)C(=O)CCC1CCCC1	24.0	u	x	x	x
O=C(Nc1ccc(Br)c2ccccc12)c1ccc2ccccc2c1O	-100.1*	u	u	x	x
CCOC(=O)c1cccc(NC(=O)CSc2nc3cccnc3n2C)c1	u	17.8µM*	u	u	u
COc1ccc(-c2nc3c4c(ncn3n2)-c2ccccc2CC42CCCC2)cc1	-9.6	31.6µM*	u	9.7%	-0.4%
COc1cccc(/C=C2\CCC(C3CCCC3)C2=O)c1 (stereo unspecified)	-22.3	29.0%	u	38.8%	9.9%
CN(C)CCN1C(=O)c2cccc3cc([N+](=O)[O-])cc(c23)C1=O	-97.6*	-21.9%	u	0.316µM*	0.447µM*
COCc1cc(C)nc(SCC[N+](C)(C)CC(=O)c2ccc(Br)cc2)c1C#N	-0.6	-1.4%	31.6µM*	6.0%[46.1 µM]	-13.9%
COc1cccc(C(=O)N2CCCC(c3nc(SCCN4CCOCC4)ncc3C)C2)c1 (stereo unspecified)	x	-24.2%	x	x	x
COc1ccc(C(=O)Nc2cccc(C)n2)cc1S(=O)(=O)N1CCCc2ccccc21	-72.4*	-26.6%	2.51µM*	u	u
CC(C)Cc1nc2oc3c(NCC(C)O)ncnc3c2c2c1CCCC2 (stereo unspecified)	-20.0	-23.3%	u	x	x
Cc1cccc(NC(=O)NC(C)C(c2cccs2)N2CCOCC2)c1 (stereo unspecified)	-67.0*	-20.9%	6.4%	x	x
O=C(Nc1c(C(=O)N2CCCCC2)cnn1-c1ccccc1)c1ccccc1F	-2.5	-17.0%	5.6%	6.1%[46.1 µM]	0.2%[46.1 µM]
OC(CCN1CCCCC1)(c1ccccc1)C1CC2C=CC1C2 (stereo unspecified)	x	x	x	6.51µM*	u
SMILES	HCMV antiviral	FMDV inh	HCV inhibitor	Marburg entry inh	Lassa entry inh
CCOC(=O)c1c(C)oc2nc(C)nc(NCC3CCN(Cc4ccc(C)cc4)CC3)c12	-3.2	-15.8%	x	x	16.9%[46.1 µM]
c1ccc(Nc2nc(NCC3CCCO3)c3ccccc3n2)cc1 (stereo unspecified)	u	28.2µM*	7.08µM*	u	u
N#C/C(=C/c1ccc([N+](=O)[O-])cc1)C(=O)Nc1ccccc1O	57.0	-10.5%	4.2%	u	13.5%
CCCCC(=O)OC1=C(C(C)=O)N(Cc2ccccc2)S(=O)(=O)c2ccccc21	3.6	-0.9%	x	-1.9%[46.1 µM]	-7.8%[46.1 µM]
COc1ccccc1C1c2ccc3ccccc3c2Oc2ncn(CCN(C)C)c(=N)c21 (stereo unspecified)	-100.9*	-30.6%	12.6µM*	2.82µM*	u
Cc1ccccc1CS(=O)(=O)c1ncc(Cl)c(C(=O)Nc2nnc(C(C)C)s2)n1	-98.7*	20µM*	x	u	u
Cc1ccc(NC(=O)/C(=C/c2cccs2)NC(=O)c2ccco2)cc1	21.0	11.2%	13.0%	-21.9%	7.4%
Cc1ccccc1-c1nnc(CN2CCN(c3cccc(C)c3C)CC2)o1	-5.4	2.3%	x	6.6%[46.1 µM]	21.9%[46.1 µM]
COc1ccc(/C=C2\SC(=O)N(CCCC(=O)Nc3ccc(C(=O)O)cc3)C2=O)cc1	-100.8*	3.98µM*	x	x	x
Cc1nonc1CN(C)C(=O)C1CC12CCN(C(=O)/C=C/c1cccc(Cl)c1)CC2 (stereo unspecified)	x	-14.9%	x	x	x
CC(C)C(=O)NC(=S)Nc1ccc(CN2CCOCC2)cc1	-8.6	13.4%	11.6%	x	x
CCN(CC)S(=O)(=O)c1cccc(-c2nnc(SC(C)C(=O)NCCC3=CCCCC3)o2)c1 (stereo unspecified)	u	u	11.2µM*!	0.9%	u
CCCn1c(SCC(=O)NNC(=O)c2ccccc2)nnc1-c1cccnc1	-37.8	-20.4%	4.3%	x	x
O=C(c1cccc(C(=O)N(c2ccccn2)C2CCCCC2)c1)N(c1ccccn1)C1CCCCC1	u	-6.7%	-19.7%	9.2µM*	u
COC(=O)c1ccc(NC(=O)C(C)Sc2nc(=O)cc(N)n2CCc2ccccc2)cc1 (stereo unspecified)	6.2	4.2%	x	u	7.0%[46.1 µM]
CNC[C@H]1Oc2ccc(NC(=O)C3CCCCC3)cc2CC(=O)N([C@H](C)CO)C[C@@H]1C	-34.3	-4.2%	7.3%	x	x
CC1=Nc2ccccc2/C1=C\c1sc(Nc2ccc(C)cc2)nc1O	-88.9*	0.0%	u	u	u
CCc1nnc(NC(=O)c2nc(SCc3ccccc3C)ncc2Cl)s1	12.7	-2.2%	x	u	8.2%[46.1 µM]
CCN(CC)CCOC(=O)C(c1ccccc1)c1ccccc1	-10.4	-19.8%	-19.3%[8.37 µM]	-35.0%	1.0%
Cc1[nH]c2ccccc2c1C(=O)COC(=O)c1ccccc1O	10.2	4.6%	11.2µM*	2.8%	-9.5%
CCc1c(C)nc2ccc(Br)cc2c1SCCC#N	-83.5*	u	u	u	u
NC(=O)CC(NC(=O)c1ccccc1)c1ccc(N2CCC(Cc3ccccc3)CC2)c([N+](=O)[O-])c1 (stereo unspecified)	-67.2*	u	u	x	x
Cc1ccc2[nH]c(=O)c(CN(Cc3ccccc3)Cc3nnnn3C3CCCC3)cc2c1	12.2	35.3%	u	18.3µM*	-38.1%
CCCCNC(=O)c1ccc(CS(=O)(=O)c2ccc(C)cc2)o1	-19.8	-10.0%	8.4%	u	15.8µM*
